Test results published in PubChem BioAssay (NCATS).
Inconclusive results are not listed. Unmarked numbers belong to inactive results. Calls of active or inactive are those of the source. The call rests on the fitted dose curve; in most records, active means well fitted inhibition curve with a large enough effect; inconclusive means small, poorly fitted or top-dose-only effect; inactive means flat fitted curve, though single readings scatter.

The molecules below were run on CP297 (assay: qHTS profiling for inhibitors of Plasmodium falciparum proliferation (AID 504749; further: nearly all actives have a fitted effect of over 60% in size;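 on activity, negative = inhibition: 0% = DMSO vehicle and full inhibition = artemisinin control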)). Settings: P. falciparum in erythrocytes, SYBR Green DNA, 72 h; series mostly up to 12.8 µM; activity, negative = inhibition: at the top concentration.
Procedure, shortened: (§1)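 Readout was DNA-dye fluorescence from lysed cultures, ex 485/em 535 nm. Parasitized red cells had grown 72 h with compound; data scaled between 0.29 uM artemisinin and DMSO wells and corrected using vehicle-only plates.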
Potency means the concentration at half of the fitted maximal effect.

| SMILES | activity, negative = inhibition | Potency |
| --- | --- | --- |
| CC1(C)S[C@H]2C(NC(=O)[C@@H](N)c3ccc(O)cc3)C(=O)N2[C@@H]1C(=O)O (some centres not stated) | 0.0378% [at 28.7 µM] | – |
| CN(C)CCc1c[nH]c2ccc(CC3COC(=O)N3)cc12 (configuration not stated) | -1.61% [at 28.7 µM] | – |
| C[C@@]12CCC(=O)C=C1C=CC1C2CC[C@]2(C)C1CC[C@@]21CCC(=O)O1 (some centres not stated) | -1.25% [at 28.7 µM] | – |
| NC(CCC(=O)N[C@@H](CS)C(=O)NCC(=O)O)C(=O)O (some centres not stated) | – | 15.1 µM (active) |
| CC(=O)O[C@@]1(C(C)=O)CCC2C3CC(C)C4=CC(=O)CC[C@@]4(C)C3CC[C@]21C (some centres not stated) | -12.1% [at 28.7 µM] | – |
| N[C@@H]1C(O)OC(CO)C(O)C1O (some centres not stated) | 0.0026% [at 28.7 µM] | – |
| CC(=O)[C@]1(O)CCC2C3C=C(Cl)C4=CC(=O)C5CC5[C@@]4(C)C3CC[C@]21C (some centres not stated) | -1.96% [at 28.7 µM] | – |
| COC1OC(CO)C(OC2OC(C(=O)O)C(OC3OC(COS(=O)(=O)O)C(OC4OC(C(=O)O)C(OC5OC(CO)C(OC6OC(C(=O)O)C(OC7OC(COS(=O)(=O)O)C(OC8OC(C(=O)O)=C[C@H](O)C8OS(=O)(=O)O)C(O)C7NC(C)=O)[C@@H](O)C6O)C(O)C5NC(C)=O)[C@@H](O)C4O)C(O)C3NC(C)=O)[C@@H](O)C2O)C(O)C1NC(C)=O (some centres not stated) | -11.4% [at 28.7 µM] | – |
| C[C@@]12C=CC(=O)C=C1CCC1C3CC(O)[C@@](O)(C(=O)CO)[C@]3(C)CC(O)[C@]12F (some centres not stated) | -5.82% [at 28.7 µM] | – |
| CCC1OC(=O)C(C)[C@@H](O[C@H]2C[C@@](C)(OC)C(O)C(C)O2)C(C)[C@@H](O[C@@H]2OC(C)CC(N(C)C)C2O)[C@@](C)(O)CC(C)C(=O)[C@@H](C)C(O)[C@]1(C)O (some centres not stated) | -1.02% [at 28.7 µM] | – |
| CC1C2CCC3C4CC=C5CC(N(C)C)CC[C@@]5(C)C4CC[C@@]32CN1C (some centres not stated) | 2.87% [at 28.7 µM] | – |
| CCC(C)C(=O)OC1CC(O)C=C2C=CC(C)C(CCC(O)CC(O)CC(=O)O)C21 (configuration not stated) | 21% [at 28.7 µM] | – |
| OCC1OC(n2cnc3c(=S)nc[nH]c32)C(O)C1O (configuration not stated) | -11.8% [at 28.7 µM] | – |

Each molecule was assayed on CP305 in the same assay as above. Settings: P. falciparum in erythrocytes, SYBR Green DNA, 72 h; series mostly up to 12.8 µM; activity, negative = inhibition: at the top concentration.
Procedure, shortened: as §1

| SMILES | activity, negative = inhibition |
| --- | --- |
| CC1(C)S[C@H]2C(NC(=O)[C@@H](N)c3ccc(O)cc3)C(=O)N2[C@@H]1C(=O)O (some centres not stated) | 1.84% [at 28.7 µM] |
| CN(C)CCc1c[nH]c2ccc(CC3COC(=O)N3)cc12 (configuration not stated) | -2.04% [at 28.7 µM] |
| C[C@@]12CCC(=O)C=C1C=CC1C2CC[C@]2(C)C1CC[C@@]21CCC(=O)O1 (some centres not stated) | -8.1% [at 28.7 µM] |
| CC(C)Oc1ccc2c(=O)cc(-c3ccccc3)oc2c1 | -11.9% [at 28.7 µM] |
| CCCCCCCCCc1ccc(OCCOCCOCCOCCOCCOCCOCCOCCOCCO)cc1 | -8.8% [at 28.7 µM] |
| CC(=O)O[C@@]1(C(C)=O)CCC2C3CC(C)C4=CC(=O)CC[C@@]4(C)C3CC[C@]21C (some centres not stated) | 1.13% [at 28.7 µM] |
| N[C@@H]1C(O)OC(CO)C(O)C1O (some centres not stated) | -11.5% [at 28.7 µM] |
| CC(=O)OCC(=O)[C@@]12OC3(CCCC3)OC1CC1C3CCC4=CC(=O)C=C[C@@]4(C)[C@]3(F)C(O)C[C@]12C (some centres not stated) | -1.71% [at 28.7 µM] |
| C=Cc1c(C)/c2[n-]/c1=C\c1[n-]c(c(CC)c1C)/C=c1\[n-]c3c(c1C)C(=O)C(C(=O)[O-])C=3c1[n-]c(c(C)c1CCC(=O)[O-])\C=2.[Cu].[Na+].[Na+] (configuration not stated) | -5.78% [at 28.7 µM] |
| CC(=O)[C@]1(O)CCC2C3C=C(Cl)C4=CC(=O)C5CC5[C@@]4(C)C3CC[C@]21C (some centres not stated) | -3.81% [at 28.7 µM] |
| COC1OC(CO)C(OC2OC(C(=O)O)C(OC3OC(COS(=O)(=O)O)C(OC4OC(C(=O)O)C(OC5OC(CO)C(OC6OC(C(=O)O)C(OC7OC(COS(=O)(=O)O)C(OC8OC(C(=O)O)=C[C@H](O)C8OS(=O)(=O)O)C(O)C7NC(C)=O)[C@@H](O)C6O)C(O)C5NC(C)=O)[C@@H](O)C4O)C(O)C3NC(C)=O)[C@@H](O)C2O)C(O)C1NC(C)=O (some centres not stated) | -7.16% [at 28.7 µM] |
| C[C@@]12C=CC(=O)C=C1CCC1C3CC(O)[C@@](O)(C(=O)CO)[C@]3(C)CC(O)[C@]12F (some centres not stated) | 7.22% [at 28.7 µM] |
| CCC1OC(=O)C(C)[C@@H](O[C@H]2C[C@@](C)(OC)C(O)C(C)O2)C(C)[C@@H](O[C@@H]2OC(C)CC(N(C)C)C2O)[C@@](C)(O)CC(C)C(=O)[C@@H](C)C(O)[C@]1(C)O (some centres not stated) | -1.27% [at 28.7 µM] |
| CC1C2CCC3C4CC=C5CC(N(C)C)CC[C@@]5(C)C4CC[C@@]32CN1C (some centres not stated) | -11.6% [at 28.7 µM] |
| COC1CC(O[C@H]2/C(C)=C/CC3CC(C[C@]4(CCC(C)C(C5CCCCC5)O4)O3)OC(=O)[C@H]3C=C(C)/C(=N/O)C4OC/C(=C\C=C\[C@@H]2C)[C@@]43O)OC(C)C1O (some centres not stated) | -2.41% [at 28.7 µM] |
| CCC(C)C(=O)OC1CC(O)C=C2C=CC(C)C(CCC(O)CC(O)CC(=O)O)C21 (configuration not stated) | 1.11% [at 28.7 µM] |
| OCC1OC(n2cnc3c(=S)nc[nH]c32)C(O)C1O (configuration not stated) | -9.1% [at 28.7 µM] |

Each molecule was assayed on CP315 in the same assay as above. Settings: P. falciparum in erythrocytes, SYBR Green DNA, 72 h; series mostly up to 12.8 µM; activity, negative = inhibition: at the top concentration.
Procedure, shortened: as §1

| SMILES | activity, negative = inhibition |
| --- | --- |
| CC1(C)S[C@H]2C(NC(=O)[C@@H](N)c3ccc(O)cc3)C(=O)N2[C@@H]1C(=O)O (some centres not stated) | -5.59% [at 28.7 µM] |
| CN(C)CCc1c[nH]c2ccc(CC3COC(=O)N3)cc12 (configuration not stated) | -0.0204% [at 28.7 µM] |
| C[C@@]12CCC(=O)C=C1C=CC1C2CC[C@]2(C)C1CC[C@@]21CCC(=O)O1 (some centres not stated) | 4.85% [at 28.7 µM] |
| NC(CCC(=O)N[C@@H](CS)C(=O)NCC(=O)O)C(=O)O (some centres not stated) | 1.12% [at 28.7 µM] |
| CC(C)Oc1ccc2c(=O)cc(-c3ccccc3)oc2c1 | -6.4% [at 28.7 µM] |
| CCCCCCCCCc1ccc(OCCOCCOCCOCCOCCOCCOCCOCCOCCO)cc1 | -10.1% [at 28.7 µM] |
| CC(=O)O[C@@]1(C(C)=O)CCC2C3CC(C)C4=CC(=O)CC[C@@]4(C)C3CC[C@]21C (some centres not stated) | 1.59% [at 28.7 µM] |
| N[C@@H]1C(O)OC(CO)C(O)C1O (some centres not stated) | -1.89% [at 28.7 µM] |
| CC(=O)OCC(=O)[C@@]12OC3(CCCC3)OC1CC1C3CCC4=CC(=O)C=C[C@@]4(C)[C@]3(F)C(O)C[C@]12C (some centres not stated) | -6.73% [at 28.7 µM] |
| CC(=O)[C@]1(O)CCC2C3C=C(Cl)C4=CC(=O)C5CC5[C@@]4(C)C3CC[C@]21C (some centres not stated) | -1.44% [at 28.7 µM] |
| COC1OC(CO)C(OC2OC(C(=O)O)C(OC3OC(COS(=O)(=O)O)C(OC4OC(C(=O)O)C(OC5OC(CO)C(OC6OC(C(=O)O)C(OC7OC(COS(=O)(=O)O)C(OC8OC(C(=O)O)=C[C@H](O)C8OS(=O)(=O)O)C(O)C7NC(C)=O)[C@@H](O)C6O)C(O)C5NC(C)=O)[C@@H](O)C4O)C(O)C3NC(C)=O)[C@@H](O)C2O)C(O)C1NC(C)=O (some centres not stated) | 1.8% [at 28.7 µM] |
| C[C@@]12C=CC(=O)C=C1CCC1C3CC(O)[C@@](O)(C(=O)CO)[C@]3(C)CC(O)[C@]12F (some centres not stated) | 0.0204% [at 28.7 µM] |
| CCC1OC(=O)C(C)[C@@H](O[C@H]2C[C@@](C)(OC)C(O)C(C)O2)C(C)[C@@H](O[C@@H]2OC(C)CC(N(C)C)C2O)[C@@](C)(O)CC(C)C(=O)[C@@H](C)C(O)[C@]1(C)O (some centres not stated) | -3.64% [at 28.7 µM] |
| CC1C2CCC3C4CC=C5CC(N(C)C)CC[C@@]5(C)C4CC[C@@]32CN1C (some centres not stated) | -9.55% [at 28.7 µM] |
| COC1CC(O[C@H]2/C(C)=C/CC3CC(C[C@]4(CCC(C)C(C5CCCCC5)O4)O3)OC(=O)[C@H]3C=C(C)/C(=N/O)C4OC/C(=C\C=C\[C@@H]2C)[C@@]43O)OC(C)C1O (some centres not stated) | -1.43% [at 28.7 µM] |
| CCC(C)C(=O)OC1CC(O)C=C2C=CC(C)C(CCC(O)CC(O)CC(=O)O)C21 (configuration not stated) | 1.29% [at 28.7 µM] |
| OCC1OC(n2cnc3c(=S)nc[nH]c32)C(O)C1O (configuration not stated) | -3.73% [at 28.7 µM] |
